Assay [1] is described as follows: qHTS assay to identify small molecule agonists of the peroxisome proliferator-activated receptor delta (PPARd) signaling pathway - cell viability counter screen (AID 743211). Further: nearly all actives have a fitted effect of over 55% in size. Further: potency means the concentration at half of the fitted maximal effect. In a few lines: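 HEK293H PPARd-bla, 3000 cells/well; 5 h preincubation 37C/5% CO2; cpd in DMSO, 17 h 37C; B/G FRET substrate 2 h RT; CellTiter-Glo 30 min RT, luminescence.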
(In general: In qHTS, concentration-response curves come from the screen itself.)

A short description of assay [2]: qHTS assay to identify small molecule antagonists of the peroxisome proliferator-activated receptor delta (PPARd) signaling pathway - cell viability counter screen (AID 743213). Further: nearly all actives have a fitted effect of over 50% in size. Further: potency means the concentration at half of the fitted maximal effect. In a few lines:
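CellTiter-Glo was added to PPARd-bla HEK293H wells following 17 h compound treatment in the presence of 300 nM L165041. Luminescence was recorded after 30 min at room temperature.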

Assay [3] in a line: qHTS assay to identify small molecule agonists of the farnesoid-X-receptor (FXR) signaling pathway - cell viability counter screen (AID 743218). Further: nearly all actives have a fitted effect of over 45% in size. Further: potency means the concentration at half of the fitted maximal effect. A digest of the protocol: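 Viability counter screen in the same wells: CellTiter-Glo luminescence, 30 min room-temperature incubation, measured after the beta-lactamase read. Cells were GeneBLAzer FXR-UAS-bla HEK 293T, compound-treated 16 h at 37C.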

A short description of assay [4]: qHTS assay to identify small molecule antagonists of the farnesoid-X-receptor (FXR) signaling pathway - cell viability counter screen (AID 743221; active means well fitted cell-killing curve with a large enough effect in the repeat runs, not every such curve was filed as active; further: nearly all actives have a fitted effect of over 50% in size; further: potency means the concentration at half of the fitted maximal effect). In a few lines:
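Luminescence from CellTiter-Glo measures cytotoxicity in GeneBLAzer FXR-UAS-bla HEK 293T cells. Cells were exposed to compounds with 50 uM chenodeoxycholic acid (final) for 16 h at 37 C, in wells also used for the reporter readout.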

Assay [5] can be described thus: qHTS assay to identify small molecule agonists of the vitamin D receptor (VDR) signaling pathway - cell viability counter screen (AID 743224). Further: nearly all actives have a fitted effect of over 50% in size. Further: potency means the concentration at half of the fitted maximal effect. A digest of the protocol: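 Counter screen run in the same wells as the VDR-bla reporter assay: CellTiter-Glo luminescence, 30 min at room temperature, after 16 h compound treatment at 37C of cells pre-plated for 4 h.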
The nature of assay [6]: qHTS assay to identify small molecule antagonists of the vitamin D receptor (VDR) signaling pathway - cell viability counter screen (AID 743225). Further: nearly all actives have a fitted effect of over 50% in size. Further: potency means the concentration at half of the fitted maximal effect. In a few lines:
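Read-out: CellTiter-Glo luminescence measured 30 min after reagent addition at room temperature. Cells were VDR-bla HEK 293T exposed 16 h at 37C, 5% CO2, to compound with 3 nM final calcitriol agonist.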

The nature of assay [7]: qHTS assay to identify small molecule antagonists of the retinoid-related orphan receptor gamma (ROR-gamma) signaling pathway - cell viability counter screen (AID 1159520). Further: nearly all actives have a fitted effect of over 50% in size. Further: potency means the concentration at half of the fitted maximal effect. A digest of the protocol:
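Tet-on ROR gamma CHO cells (1,000/well) were plated 4 hr, given compounds in DMSO for 2 hr at 37 C, then induced with 1 uM final doxycycline for 16 hr. Viability was read as ATP by CellTiter-Glo luminescence after 30 min.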

Assay [8] concerns the target Nuclear receptor ROR-gamma (Homo sapiens) (UniProt P51449). Nature of the assay: qHTS assay to identify small molecule antagonists of the retinoid-related orphan receptor gamma (ROR-gamma) signaling pathway (AID 1159521; further: nearly all actives have a fitted effect of over 50% in size; further: potency means the concentration at half of the fitted maximal effect). In a few lines:
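CHO Tet-on RORγ, RORE-luc reporter. Cpd 2 h pre-incubation, then dox hyclate 1 uM final, 16 h, 37 C/5% CO2. ONE-Glo luminescence; decrease = antagonist.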

Assay [9] in a line: qHTS assay to identify small molecule agonists of the RXR signaling pathway - cell viability counter screen (AID 1159529). Further: nearly all actives have a fitted effect of over 50% in size. Further: potency means the concentration at half of the fitted maximal effect. In a few lines:
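HEK 293T RXRa-bla cells, 2% CS-FBS; 5 h settle; cpd 16 h 37 C, 5% CO2; CellTiter-Glo 30 min RT, luminescence. Tetraoctyl ammonium bromide as positive control.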

Assay [10] in a line: qHTS assay to identify small molecule antagonists of the retinoid acid receptor (RAR) signaling pathway - cell viability counter screen (AID 1159551). Further: nearly all actives have a fitted effect of over 35% in size. A digest of the protocol: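 Cytotoxicity counter screen: ATP content quantified by CellTiter-Glo luminescence in C3RL4 cells treated 6 hr at 37 C with compound and retinol (1 uM final). Cells plated at 1,000/well and cultured overnight before dosing.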

Assay [11] deals with Peroxisome proliferator-activated receptor delta (Homo sapiens) (UniProt Q03181). The assay can be described thus: qHTS assay to identify small molecule antagonists of the peroxisome proliferator-activated receptor delta (PPARd) signaling pathway (AID 743215; active means well fitted inhibition curve with a large enough effect in the signal ratio in the repeat runs, not every such curve was filed as active; the % refers to the signal ratio;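 further: cells stimulated with agonist L165041 at 300 nM final during compound exposure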; further: potency means the concentration at half of the fitted maximal effect). A digest of the protocol:
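Agonist L165041 (300 nM final) added with compound to PPARd-bla HEK293H UAS-bla reporter cells; 17 h incubation at 37 C. Read-out: LiveBLAzer FRET substrate, 2 h at room temperature, fluorescence intensity.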

In assay [12] the target is Vitamin D3 receptor (Homo sapiens) (UniProt P11473). The assay can be described thus: qHTS assay to identify small molecule agonists of the vitamin D receptor (VDR) signaling pathway (AID 743222; calls by dose curve). In a few lines:
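Agonist mode, beta-lactamase reporter: fluorescence from LiveBLAzer B/G FRET substrate (2 h, room temperature) read after 16 h compound treatment at 37 C of VDR-bla cells, which were pre-incubated 4 h after seeding.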

For assay [13] the target is unchanged. The assay can be described thus: qHTS assay to identify small molecule antagonists of the vitamin D receptor (VDR) signaling pathway (AID 743223; active means well fitted inhibition curve with a large enough effect in the signal ratio in the repeat runs, not every such curve was filed as active; the % refers to the signal ratio; further: potency means the concentration at half of the fitted maximal effect). A digest of the protocol: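 Antagonist mode uses 1alpha,25-dihydroxyvitamin D3 at 3 nM final as stimulus. VDR-bla cells receive compounds in DMSO, incubate 16 h at 37C, then a beta-lactamase FRET substrate for 2 h at room temperature before fluorescence measurement.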

Assay [14] can be described thus: qHTS assay to identify small molecule agonists of the AP-1 signaling pathway - cell viability counter screen (AID 1159525; calls by dose curve; further: nearly all actives have a fitted effect of over 55% in size; further: potency means the concentration at half of the fitted maximal effect). A digest of the protocol: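 Each titration point was normalised to DMSO and tetra n-octyl ammonium bromide controls. The read was Cell Titer Glo luminescence after 30 min at RT, following 5 h compound exposure of ME-180 AP-1-bla cells at 37 °C.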

Assay [15] can be described thus: qHTS assay to identify small molecule antagonists of the retinoic acid receptor (RAR) signaling pathway (AID 1159552; further: nearly all actives have a fitted effect of over 50% in size; further: potency means the concentration at half of the fitted maximal effect). In a few lines:
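Cells of the C3RL4 line were seeded, incubated overnight, then dosed with compounds in DMSO followed immediately by retinol (1 uM final). Six hours later luciferase detection reagent went in; signal was measured after 30 min at RT.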

Assay [16] addresses Retinoic acid receptor RXR-alpha (Homo sapiens) (UniProt P19793). The assay can be described thus: qHTS assay to identify small molecule agonists of the RXR signaling pathway (AID 1159527; calls by dose curve; further: nearly all actives have a fitted effect of over 35% in size; further: potency means the concentration at half of the fitted maximal effect). A digest of the protocol: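 Read-out: beta-lactamase FRET ratio (405 nm excitation, 460 and 530 nm emission) after 2 hr substrate loading at room temperature. Cells were RXR-alpha-UAS-bla HEK 293T treated with compounds for 16 hr in 2% charcoal-stripped FBS medium.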

Assay [17] addresses Peroxisome proliferator-activated receptor delta (Homo sapiens) (UniProt Q03181). Nature of the assay: qHTS assay to identify small molecule agonists of the peroxisome proliferator-activated receptor delta (PPARd) signaling pathway (AID 743212; calls by dose curve). A digest of the protocol:
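Cells expressing a UAS-driven beta-lactamase reporter (PPARd-bla HEK293H) were given test compounds after a 5 h settle and kept at 37 C. Reporter activity was then measured as FRET fluorescence using LiveBLAzer B/G substrate.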

Assay [18] addresses Bile acid receptor (Homo sapiens) (UniProt Q96RI1). Nature of the assay: qHTS assay to identify small molecule antagonists of the farnesoid-X-receptor (FXR) signaling pathway (AID 743217; active means well fitted inhibition curve with a large enough effect in the signal ratio in the repeat runs, not every such curve was filed as active; the % refers to the signal ratio). A digest of the protocol: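 Antagonist mode: chenodeoxycholic acid at 50 uM final stimulates a UAS-driven beta-lactamase reporter in HEK 293T FXR-bla cells during 16 h, 37C compound exposure. Read-out is FRET substrate fluorescence after 2 h at room temperature.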

For assay [19] the target is unchanged. Nature of the assay: qHTS assay to identify small molecule agonists of the farnesoid-X-receptor (FXR) signaling pathway (AID 743220; active means well fitted activation curve with a large enough effect in the signal ratio in the repeat runs, not every such curve was filed as active; the % refers to the signal ratio). A digest of the protocol:
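FXR-UAS-bla HEK 293T cells carrying a UAS-driven beta-lactamase reporter were plated for 5 h at 37C/5% CO2, then exposed to DMSO-dissolved Tox21 10K compounds for 16 h at 37C. A LiveBLAzer B/G FRET substrate was loaded for 2 h at room temperature before fluorescence reading.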

Inconclusive results are not listed. A number with no mark means an inactive call. Activity calls are given as the source filed them. Unless noted, the call rests on the fitted dose curve; in most records, active means well fitted curve in the direction sought with a large enough effect in the repeat runs; inconclusive means weak or mixed curves; inactive means no such curve, though single readings can be large; an effect the other way counts as inactive or inconclusive.

Chain of Vitamin D3 receptor (Homo sapiens) (P11473 whole entry, looked up): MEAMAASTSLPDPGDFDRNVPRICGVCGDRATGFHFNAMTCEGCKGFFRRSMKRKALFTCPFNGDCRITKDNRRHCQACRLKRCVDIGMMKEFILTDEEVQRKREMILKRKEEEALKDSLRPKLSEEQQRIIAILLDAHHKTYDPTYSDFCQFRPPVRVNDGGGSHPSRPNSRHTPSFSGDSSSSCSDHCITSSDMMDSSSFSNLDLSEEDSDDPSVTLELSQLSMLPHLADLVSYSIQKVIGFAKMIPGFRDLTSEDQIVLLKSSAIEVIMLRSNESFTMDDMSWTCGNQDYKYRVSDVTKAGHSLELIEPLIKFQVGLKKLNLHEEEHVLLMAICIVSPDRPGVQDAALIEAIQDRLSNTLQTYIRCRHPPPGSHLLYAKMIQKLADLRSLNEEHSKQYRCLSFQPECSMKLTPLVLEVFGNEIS
Chain of Peroxisome proliferator-activated receptor delta (Homo sapiens) (Q03181 whole entry, looked up): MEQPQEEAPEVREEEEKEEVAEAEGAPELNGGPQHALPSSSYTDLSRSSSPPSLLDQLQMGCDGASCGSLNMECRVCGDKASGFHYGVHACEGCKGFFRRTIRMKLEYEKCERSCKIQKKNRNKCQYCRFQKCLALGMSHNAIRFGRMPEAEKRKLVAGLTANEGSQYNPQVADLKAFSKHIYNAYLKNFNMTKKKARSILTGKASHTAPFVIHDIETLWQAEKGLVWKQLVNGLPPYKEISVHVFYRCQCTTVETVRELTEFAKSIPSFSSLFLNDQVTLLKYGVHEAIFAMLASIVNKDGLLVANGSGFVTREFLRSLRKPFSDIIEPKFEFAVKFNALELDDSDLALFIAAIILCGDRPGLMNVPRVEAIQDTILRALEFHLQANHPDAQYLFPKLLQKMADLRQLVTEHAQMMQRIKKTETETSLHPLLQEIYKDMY
Chain of Retinoic acid receptor RXR-alpha (Homo sapiens) (P19793 whole entry, looked up): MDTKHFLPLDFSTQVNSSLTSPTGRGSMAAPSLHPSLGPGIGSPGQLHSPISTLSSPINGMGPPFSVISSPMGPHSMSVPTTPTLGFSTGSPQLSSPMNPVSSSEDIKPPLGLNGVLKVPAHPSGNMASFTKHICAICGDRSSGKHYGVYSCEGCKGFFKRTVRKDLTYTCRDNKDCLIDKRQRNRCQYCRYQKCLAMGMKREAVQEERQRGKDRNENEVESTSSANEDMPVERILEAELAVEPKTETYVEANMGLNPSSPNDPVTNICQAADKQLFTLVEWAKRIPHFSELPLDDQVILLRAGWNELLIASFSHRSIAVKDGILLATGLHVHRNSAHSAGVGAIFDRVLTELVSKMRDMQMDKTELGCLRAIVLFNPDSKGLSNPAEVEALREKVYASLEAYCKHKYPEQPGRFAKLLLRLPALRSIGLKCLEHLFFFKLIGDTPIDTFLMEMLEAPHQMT
Chain of Bile acid receptor (Homo sapiens) (Q96RI1 whole entry, looked up): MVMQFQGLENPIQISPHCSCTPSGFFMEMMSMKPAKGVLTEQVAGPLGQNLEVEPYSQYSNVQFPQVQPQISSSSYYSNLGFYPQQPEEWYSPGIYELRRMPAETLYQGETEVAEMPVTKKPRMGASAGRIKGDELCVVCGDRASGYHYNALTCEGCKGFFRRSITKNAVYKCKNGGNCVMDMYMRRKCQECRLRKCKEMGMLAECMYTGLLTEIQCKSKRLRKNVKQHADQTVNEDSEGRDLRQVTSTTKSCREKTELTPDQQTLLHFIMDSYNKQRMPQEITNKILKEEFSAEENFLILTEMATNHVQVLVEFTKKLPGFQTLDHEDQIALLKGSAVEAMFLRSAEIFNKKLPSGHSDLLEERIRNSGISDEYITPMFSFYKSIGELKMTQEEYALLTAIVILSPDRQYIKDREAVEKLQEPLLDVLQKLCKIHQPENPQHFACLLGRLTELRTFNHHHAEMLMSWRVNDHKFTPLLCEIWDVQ

As for `Cc1cc(Br)ccc1NC(=O)CCl`, the Potency in [1] was 24.5 µM (active); in assay [2], 24.5 µM (active); in assay [3], 24.5 µM (active); in [4], 19.5 µM (active); in assay [5], 12.3 µM (active); in assay [6] it was 19.5 µM (active). In addition, the Potency is 27.3 µM (active) in assay [7], 19.3 µM (active) in assay [8] and 21.9 µM (active) in assay [9]. In assay [10], the Potency result is “inactive”.
`CC(=O)[C@]1(O)Cc2c(O)c3c(c(O)c2[C@@H](O[C@H]2C[C@H](N)[C@H](O)[C@H](C)O2)C1)C(=O)c1ccccc1C3=O`: the Potency entry in assay [1], in assay [2], in assay [4], in [5], in [6] and in [8] was “inactive” throughout. The Potency entry in assay [14] and in [9] was “inactive” in each case. For the same molecule, the Potency was 3.76 µM (active) in [11], 1.9 µM (active) in assay [13], 26.6 µM (active) in assay [7] and 0.298 µM (active) in assay [15]. Moreover, the outcome in assay [12] was inactive.
Turning to `N#Cc1ccc(C/C(=N/NC(=O)Nc2ccc(OC(F)(F)F)cc2)c2cccc(C(F)(F)F)c2)cc1`, the Potency result in assay [7], in [8], in assay [14] and in [10] was “inactive” throughout.
Take `CCOC=C(C(=O)OCC)C(=O)OCC`: the Potency result in assay [7], in assay [8], in assay [14], in assay [16], in assay [10] and in assay [15] was “inactive” throughout.
For the molecule `CC(O)(c1ccc(Cl)cc1)c1ccc(Cl)cc1`, the molecule was called inactive in [17], in [19] and in assay [12]. Besides, the Potency result in [2], in assay [11], in assay [18], in [3], in assay [4] and in assay [7] was “inactive” each time. For the same molecule, in [8], the Potency entry was “inactive”. Besides, the results for the Potency in assay [14] and in assay [15] were 54.9 µM (active) and 61.1 µM (active), respectively.
`c1ccc2occc2c1`: the values for the Potency in [5] and in assay [16] were 49 µM (active) and 12.3 µM (active), respectively. For the same molecule, the Potency entry in assay [7], in [8], in assay [14], in [9] and in [10] was “inactive” each time.
For the molecule `CCCCCCCCCCCC(=O)Cl`, the Potency result in assay [7], in assay [8], in assay [14], in [10] and in assay [15] was “inactive” in each case.
As to `C=C1C(CCl)(CCl)C2(Cl)C(Cl)C(Cl)C1(Cl)C2(Cl)Cl` (stereo not drawn), the Potency was 34.3 µM (active) in assay [1]; 48.4 µM (active) in assay [3]; 21.6 µM (active) in [5]; 48.4 µM (active) in [6]; 60.4 µM (active) in assay [7]; 48 µM (active) in [8]. Further, the Potency in assay [14] is 43.1 µM (active); in [9], 24.3 µM (active). The Potency entry in assay [10] was “inactive”.
For the molecule `CCc1cccc(C)c1N(C(=O)C(=O)O)C(C)COC` (stereo not drawn), the Potency entry in [7], in [8], in assay [14], in assay [16], in assay [10] and in [15] was “inactive” each time.
For the molecule `CCn1c2ccccc2c2ccccc21`, the Potency result in assay [7], in assay [8], in assay [14], in assay [16], in assay [10] and in assay [15] was “inactive” in each case.
Take `[Cl][Eu]([Cl])[Cl]`: the Potency entry in [7], in [8], in [14], in assay [16] and in [10] was “inactive” throughout.
Consider `Cc1c(Cl)c(=O)oc2cc(O)ccc12`, for which the Potency result in [7], in assay [8], in assay [14], in [9] and in [10] was “inactive” throughout.
Take `CCN(CC)c1ccc(N=Nc2ccccc2)cc1`: the Potency result in [7], in assay [8], in assay [14] and in [15] was “inactive” throughout. The Potency in assay [9] is 19.5 µM (active).

Values taken from PubChem BioAssay (Tox21).
